Laboratory results taken from PubChem BioAssay (Tox21).
Inconclusive results are not listed. The source made the active and inactive calls. The call rests on the fitted dose curve; in most records, active means well fitted inhibition curve with a large enough effect in the repeat runs; inconclusive means weak or mixed curves; inactive means no such curve, though single readings can be large or run the other way. Non-standard residues stand in square brackets, D forms with d. Residues, ends and D or L forms follow the SMILES beside them. *: point of attachment. Sta = CC(C)C[C@H](N)[C@@H](O)CC(=O)O; Isovaleryl = CC(C)CC(=O)*

Target: Cytochrome P450 3A4 (Homo sapiens) (UniProt P08684)
Assay: Cytochrome P450 Family 3 Subfamily A Member 4 (CYP3A4) small molecule antagonists: luciferase reporter qHTS assay (AID 1671201); further: nearly all actives have a fitted effect of over 50% in size
Conditions: P450-Glo CYP3A4 enzyme, luciferin luminescence, 1 h; series mostly up to 115 µM; activity change, negative = inhibition: at the top concentration
Description: National Center for Advancing Translational Sciences [NCATS]
U.S. Environmental Protection Agency [EPA]
National Institutes of Environmental Health Sciences [NIEHS]
National Toxicology Program [NTP]
U.S. Food and Drug Administration [FDA]
Cytochrome P450 (CYP) enzymes are membrane-bound hemeproteins that play a key role in metabolism of drugs and xenobiotics. Evaluation of the effect of chemicals on CYP isozymes is useful to minimize the adverse drug reactions and toxicities in drug development process. Tox21 chemicals were tested for their effect on CYP enzyme activities by using P450-Glo (TM) screening systems (Promega Corporation, Madison, WI). These systems provide a luminescent method containing proluciferin substrates and are converted to luciferin products by CYP isozymes. The luciferin products formed are detected with a luciferin detection reagent, and the amount of light produced is proportional to CYP activity. P450-Glo (TM) CYP3A4 screening system (Catalog. No. V9910) was used to detect the compounds that interfere in CYP3A4 activity. The positive control compound used for CYP3A4 assay is ketoconazole (Sigma-Aldrich, St. Louis, MO).
Tox21 Assay Protocol Summary:
Two ul of enzyme-substrate mix was dispensed into medium binding white/solid 1536-well plates (Greiner Bio-One North America Inc., Monroe, NC) using a BioRaptr Flying Reagent Dispenser (FRD, Beckman Coulter, Brea, CA). Compounds dissolved in DMSO and positive control (ketoconazole) were transferred to the assay plates at 23 nl using a Pintool station (Wako, San Diego, CA). The assay plates were incubated at room temperature for 10 min. Then 2 ul of NADPH regeneration solution was added to each well of the assay plates using an FRD and incubated at room temperature for 1 h. The reaction was stopped by adding 4 ul of detection reagent using an FRD and after 20 min incubation at room temperature the luminescence signal was measured using a ViewLux plate reader (Perkin Elmer, Shelton, CT). Data were expressed as relative luminescence units.
On the % scale 0 is the no-effect control and ±100 the full control effect; potency means the concentration at half of the fitted maximal effect.

Chain of Cytochrome P450 3A4 (Homo sapiens) (P08684 whole entry, looked up): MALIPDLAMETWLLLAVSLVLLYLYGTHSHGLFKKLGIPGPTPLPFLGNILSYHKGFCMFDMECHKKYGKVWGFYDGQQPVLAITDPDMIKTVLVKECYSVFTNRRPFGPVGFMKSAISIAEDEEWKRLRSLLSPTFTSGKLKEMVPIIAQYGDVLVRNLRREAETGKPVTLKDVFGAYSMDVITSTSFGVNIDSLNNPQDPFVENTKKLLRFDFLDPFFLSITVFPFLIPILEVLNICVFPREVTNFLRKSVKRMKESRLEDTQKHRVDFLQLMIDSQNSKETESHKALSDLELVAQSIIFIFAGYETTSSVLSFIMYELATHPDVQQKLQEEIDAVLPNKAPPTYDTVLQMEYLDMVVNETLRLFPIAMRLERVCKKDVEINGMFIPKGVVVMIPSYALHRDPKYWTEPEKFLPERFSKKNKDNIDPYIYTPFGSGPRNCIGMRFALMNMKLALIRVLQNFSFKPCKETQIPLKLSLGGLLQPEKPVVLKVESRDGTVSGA

| Compound | activity change, negative = inhibition | Potency |
| --- | --- | --- |
| CCOC(=O)[C@H](CCc1ccccc1)N[C@H]1CS[C@H](c2cccs2)CN(CC(=O)O)C1=O | -9.47% [at 52.9 µM] (inactive) |  |
| CCCCN1C(=O)c2ccccc2C1=O | 90.6% (inactive) |  |
| CC(=O)c1c(C)cc(C(C)(C)C)cc1C | 5.93% (inactive) |  |
| Nc1cc(S(=O)(=O)O)ccc1O | 2.52% (inactive) |  |
| CCCC(=O)OC | 4.8% (inactive) |  |
| C=CCOC(=O)CCCCCCCC | -12.2% (inactive) |  |
| Nc1ccc(C(=O)NCC(=O)O)cc1 | 4.39% [at 52.9 µM] (inactive) |  |
| CCCCCCCC(=O)N(C)C | 11.9% (inactive) |  |
| CCCc1ncc(C(=O)O)s1 | 13.9% [at 52.9 µM] (inactive) |  |
| NC[C@H]1O[C@H](O[C@H]2[C@H](O)[C@@H](O[C@H]3O[C@H](CO)[C@@H](O)[C@H](N)[C@H]3O)[C@H](N)C[C@@H]2N)[C@H](N)[C@@H](O)[C@@H]1O | 6.04% [at 23.6 µM] (inactive) |  |
| CCCC[O][Al]([O]CCCC)[O]CCCC | 4.33% (inactive) |  |
| O=C(O)CCCCCCCCCC(=O)O | 8.02% (inactive) |  |
| O=c1c(O)c(O)c1=O | 1.21% (inactive) |  |
| CC(C)CC(=O)N[C@H](C(=O)N[C@H](C(=O)N[C@@H](CC(C)C)[C@@H](O)CC(=O)N[C@@H](C)C(=O)N[C@@H](CC(C)C)[C@@H](O)CC(=O)O)C(C)C)C(C)C (Isovaleryl-VV[Sta]A[Sta]-OH) | 0.66% [at 52.9 µM] (inactive) |  |
| CC(C)(C)OC(=O)c1ccccc1C(=O)O | -2.89% (inactive) |  |
| c1cc2ccc3ccc4ccc5cccc6c(c1)c2c3c4c56 | -22.2% [at 4.07 µM] (inactive) |  |
| CC(C)CC(O)Cc1ccccc1 (stereo not given) | 56% (inactive) |  |
| NNC(=O)CCCCC(=O)NN |  | 11.2 µM (active) |
| CCO/C=C1\N=C(c2ccccc2)OC1=O | 0.302% (inactive) |  |
| CCCCCCCCCCCC(C)=O | 5.57% (inactive) |  |

| Compound | activity change, negative = inhibition | Potency |
| --- | --- | --- |
| C[C@@H](CN1CC(=O)NC(=O)C1)N1CC(=O)NC(=O)C1 | 7.09% [at 52.9 µM] (inactive) |  |
| CCN1CCN(C(=O)N[C@@H](C(=O)N[C@@H]2C(=O)N3[C@@H]2SC(C)(C)[C@H]3C(=O)O)c2ccccc2)C(=O)C1=O | -5.66% [at 52.9 µM] (inactive) |  |
| CCCC(C)C(O)CC (stereo not given) | 1.91% (inactive) |  |
| COc1cc(C(=O)NC2CCCNC2)cc(OC)c1OC (stereo not given) | -13.1% [at 52.9 µM] (inactive) |  |
| CCCCS | 6.73% (inactive) |  |
| CCCC(=O)CC | -1.27% (inactive) |  |
| CC(C)C[P+](C)(CC(C)C)CC(C)C | 4.11% (inactive) |  |
| CCCCCCCOC(C)=O | 2.55% (inactive) |  |
| C=CCCCCCCCCOC(C)=O | -1.13% (inactive) |  |
| NCC1CCC(C(=O)Oc2ccc(CCC(=O)O)cc2)CC1 (stereo not given) | 10.2% [at 52.9 µM] (inactive) |  |
| O=C(O)P(=O)(O)O | 3.61% [at 52.9 µM] (inactive) |  |
| CC(C)=CCC/C(C)=C\C#N | -1.06% (inactive) |  |
| O=CN1CCCCC1 | 1.18% (inactive) |  |
| CCOCCOCCOC(C)=O | 1.55% (inactive) |  |
| COC(=O)c1ccc(NC(C)=O)cc1OC | 9.83% [at 52.9 µM] (inactive) |  |
| CC(C)(C)C(=O)CCc1ccc(Cl)cc1 | 21.5% (inactive) |  |
| CCOC(=O)c1ccc(N(C)C)cc1 | 42% (inactive) |  |
| Cc1ccc(Br)cc1 | 4.78% (inactive) |  |
| Cc1cc(=O)oc2cc(O[C@@H]3SC[C@@H](O)[C@H](O)[C@H]3O)ccc12 | 3.15% [at 52.9 µM] (inactive) |  |
| O=Cc1ccccc1S(=O)(=O)O | 14.1% (inactive) |  |
